The source of these data is ChEMBL document CHEMBL1201862, “PubChem BioAssay data set” (2004).

The campaign covered roughly 400,000 compounds. About 2,100 (0.53%) were called active. About 14% were inconclusive and are not listed. The rule behind the calls is not given here. The list comes from a sample in which actives are over-represented; it also holds similar structures and randomly drawn compounds.

For this test, the target named is Ataxin-2 (Homo sapiens) (UniProt Q99700). As to the kind of experiment: qHTS for Inhibitors of ATXN expression. The format is functional. In general terms: Quantitative high-throughput screening tests each substance at several concentrations.
Ataxin-2 (Homo sapiens), sequence (Q99700 whole entry): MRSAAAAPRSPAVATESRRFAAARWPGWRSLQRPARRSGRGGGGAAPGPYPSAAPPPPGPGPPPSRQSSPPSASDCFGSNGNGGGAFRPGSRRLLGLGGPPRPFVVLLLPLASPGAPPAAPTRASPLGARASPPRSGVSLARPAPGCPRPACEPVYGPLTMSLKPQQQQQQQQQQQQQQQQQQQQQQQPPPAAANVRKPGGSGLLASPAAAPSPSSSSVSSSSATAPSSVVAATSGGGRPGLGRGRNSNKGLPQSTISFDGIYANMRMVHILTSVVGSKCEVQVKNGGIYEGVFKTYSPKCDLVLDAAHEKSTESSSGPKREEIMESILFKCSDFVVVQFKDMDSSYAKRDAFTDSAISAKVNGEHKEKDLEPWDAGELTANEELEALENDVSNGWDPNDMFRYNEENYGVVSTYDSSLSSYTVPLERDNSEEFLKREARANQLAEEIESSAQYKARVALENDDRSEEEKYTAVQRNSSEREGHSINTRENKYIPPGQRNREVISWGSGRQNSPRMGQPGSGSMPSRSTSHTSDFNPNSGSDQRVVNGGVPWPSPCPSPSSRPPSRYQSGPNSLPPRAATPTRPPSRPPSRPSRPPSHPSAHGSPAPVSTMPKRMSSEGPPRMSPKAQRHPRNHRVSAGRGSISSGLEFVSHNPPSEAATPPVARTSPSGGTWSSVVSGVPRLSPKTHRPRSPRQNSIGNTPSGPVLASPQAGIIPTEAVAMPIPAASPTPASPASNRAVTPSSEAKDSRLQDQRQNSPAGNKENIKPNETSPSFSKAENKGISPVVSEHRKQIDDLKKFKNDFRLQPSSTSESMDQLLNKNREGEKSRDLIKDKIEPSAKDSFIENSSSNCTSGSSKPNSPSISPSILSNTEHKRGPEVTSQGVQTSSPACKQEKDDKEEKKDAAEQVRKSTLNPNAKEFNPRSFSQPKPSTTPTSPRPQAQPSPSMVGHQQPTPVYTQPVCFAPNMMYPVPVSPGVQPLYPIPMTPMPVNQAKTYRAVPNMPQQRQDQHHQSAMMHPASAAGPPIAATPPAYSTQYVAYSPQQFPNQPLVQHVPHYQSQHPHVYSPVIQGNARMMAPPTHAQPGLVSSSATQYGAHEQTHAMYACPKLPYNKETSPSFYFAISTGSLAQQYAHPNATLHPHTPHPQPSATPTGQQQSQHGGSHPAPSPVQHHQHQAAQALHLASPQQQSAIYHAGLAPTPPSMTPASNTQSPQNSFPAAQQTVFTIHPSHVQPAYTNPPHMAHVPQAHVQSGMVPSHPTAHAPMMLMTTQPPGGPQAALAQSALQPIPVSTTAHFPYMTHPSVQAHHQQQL
Regarding `COc1ccc(CCn2c(=S)[nH]c3cc(C(=O)N4CCOCC4)ccc3c2=O)cc1OC`, the Potency entry is “inactive”.
The value for `O=C(COC(=O)COc1cccc2ccccc12)NCC(F)(F)F` was “inactive”.
With `COc1ccc(C)c2sc(N(CCCN(C)C)C(=O)c3ccc(S(=O)(=O)N4CCc5ccccc5C4)cc3)nc12`, the Potency is 22.4 µM (active).
Turning to `Nc1ccc2[nH]c(-c3ccc(-c4nc5cc(N)ccc5[nH]4)cc3)nc2c1`, the Potency entry is “inactive”.
For `COc1cccc(CN(C)C(=O)c2cc(S(=O)(=O)N3CCCC3)ccc2C)c1OC`, the Potency entry is “inactive”.
Then `CCOc1ccc(CNC(=O)C2CCCN(c3nnc(C)c4c(C)n(-c5ccccc5)nc34)C2)cc1` (stereo not drawn), with 15.8 µM (active); and `CCCCn1cc[n+](-c2nc3ccccc3nc2[N-]S(=O)(=O)c2ccc(Cl)cc2)c1`, with “inactive”; and `CCOc1ccc(CC(=O)Nc2c(C(=O)c3ccccc3)oc3ccc(Cl)cc23)cc1OCC`, with “inactive”.
Then `COc1c(C)cc(S(=O)(=O)N2CCOCC2)c(C)c1C`, with “inactive”; and `COC(=O)c1cc(S(=O)(=O)NCC2CCN(Cc3cc(C)ccc3C)CC2)cn1C`, with “inactive”; and `Oc1ccc(-c2cnc3ccccc3n2)cc1`, with “inactive”.
Consider `COc1ccc(Cn2c(C(=O)O)c(CNCc3ccc(C)o3)c3ccc(C)cc32)cc1`, for which the Potency is 17.8 µM (active).
The value for `COc1cc2c(cc1NC(=O)C(Cl)Cl)-c1ccc(NC(=O)C(Cl)Cl)cc1C2` was 16.8 µM (active); that for `CCN(CC)c1nc(-c2ccccc2)ncc1S(=O)(=O)c1ccc(C)cc1` was “inactive”.
The value for `CCOC(=O)c1cc2c(=O)n3ccccc3nc2n(Cc2ccco2)/c1=N\C(=O)c1cccc(Br)c1` was “inactive”.
Then `O=C(Nc1ccc(F)cc1)c1cccc2ccccc12`, with “inactive”; and `CSc1ccc(C2c3c(-c4ccccc4O)n[nH]c3C(=O)N2Cc2ccncc2)cc1` (stereo not drawn), with 22.4 µM (active); and `Cc1cc2c(cc1C)N(C(=O)CCl)CCN2C(=O)CCl`, with 35.5 µM (active).
Consider `CCC/C=C/c1ccc(CN2C(CC(C)C)C(=O)N(Cc3cn(CCC4OCCO4)nn3)CCS2(=O)=O)cc1` (stereo not drawn), for which the Potency is 35.5 µM (active).
Then `CCC1CSC(Nc2ccc(C(=O)/C=C/c3ccc(OC)c(OC)c3)cc2)=N1` (stereo not drawn), with 39.8 µM (active); and `COC(=O)c1cc(CN2CCN(c3ccccc3)CC2)ccc1O`, with “inactive”.
Take `CNc1ccc2c3c(cccc13)C(=O)N(C)C2=O`: the Potency result was “inactive”.
The value for `COCCN(CCOC)c1cc(C)c(C#N)c2nc3ccccc3n12` was “inactive”; that for `O=C(CCl)Nc1ccc2c(c1)OCO2` was 22.4 µM (active); that for `Cc1nc(=O)c(-c2ccccc2)c(C)n1-c1ccccc1Cl` was “inactive”.
Take `CCN(CC)S(=O)(=O)c1cccc(C(=O)N/N=C(\C)c2ccc(O)cc2O)c1`: the Potency entry is “inactive”.
`O=[N+]([O-])c1ccc(Nc2ccccc2)c2nonc12`: the Potency was 25.1 µM (active).
Then `Cc1cccn2c(=O)c3cc(C(=O)NC(C)C)c(=N)n(Cc4ccncc4)c3nc12`, with “inactive”.
For `N#Cc1cccc(CN2CCCN(Cc3ccc(F)cc3)S2(=O)=O)c1`, the Potency entry was “inactive”.
Then `Cc1[nH]c(N=Nc2ccccc2)nc1N=Nc1ccccc1`, with 20 µM (active); and `CN1CCN(S(=O)(=O)c2cc([N+](=O)[O-])ccc2N/N=C/c2ccc(Cl)cc2)CC1`, with “inactive”.
The value for `COc1ccc(CCN2C(=O)COc3ccccc3C2C(=O)Nc2ccc3c(c2)OCCO3)cc1OC` (stereo not drawn) was 25.1 µM (active).
On to `NC1=NC(=O)C(Cc2ccc(Br)cc2)S1` (stereo not drawn), for which the Potency result is “inactive”.
Then `COc1ccc(C2CC(c3ccccc3)=NN2c2ccc(C(N)=O)cc2)cc1` (stereo not drawn), with “inactive”; and `CN(C)c1ccc(N=Nc2ccc(S(=O)(=O)O)cc2)c2ccccc12`, with 25.1 µM (active); and `COC(=O)C1CCN(C(=O)COC(=O)c2oc3ccc(OC)cc3c2C)CC1`, with “inactive”.
Take `CCCCC[C@H](O)/C=C/[C@H]1CCC(=O)[C@@H]1CCCCCCC(=O)N1CCCCC1CO` (stereo partly drawn): the Potency was 39.8 µM (active).
Then `O=C(Cc1nc2ccccc2[nH]1)c1ccc(Cl)cc1`, with “inactive”.
Then `Cc1cc(NS(=O)(=O)c2ccc(NC(=O)c3cc4cc(Br)ccc4oc3=O)cc2)no1`, with “inactive”.
Then `CCN(CC)S(=O)(=O)c1cc(OC)ccc1N=Nc1ccc(O)c2ncccc12`, with 10 µM (active); and `CCC1S/C(=N/N=C/c2ccco2)N(Cc2ccccc2)C1=O` (stereo not drawn), with “inactive”; and `O=C(COC(=O)c1cccnc1)NC1CCCc2ccccc21` (stereo not drawn), with “inactive”.
For the molecule `COc1ccc2c(Cl)c(C(=O)NN3CCN(C)CC3)sc2c1`, the Potency entry was “inactive”.
Take `O=Cc1cn(-c2ccccc2)nc1-c1cc2cc(O)ccc2oc1=O`: the Potency result was “inactive”.
The value for `COc1cc2c(cc1OC)C(c1ccccc1)N(C(=O)CCl)CC2` (stereo not drawn) was 25.1 µM (active); that for `OC(CNC1CCCC1)COc1ccc(-c2ccccc2)cc1` (stereo not drawn) was “inactive”; that for `CN(C)CCCN1C(=O)c2cccc3c(Br)ccc(c23)C1=O` was “inactive”.
Turning to `CNC(=O)c1c(NC(=O)c2ccc(S(=O)(=O)N3CCCC(C)C3)cc2)sc2c1CCC2` (stereo not drawn), the Potency entry is “inactive”.
The value for `Nc1cccc2c1C(=O)N(c1ccccc1)C2=O` was “inactive”; that for `COc1cc(OC)cc(-c2sc3ccc(OC)cc3c2C#CC2(N)CCCCC2)c1` was 39.8 µM (active).
Then `COc1ccc(C(=O)N[C@H](C(=O)NCCc2ccc3c(c2)OCCO3)C(C)C)cc1`, with “inactive”; and `COc1ccc(Cn2cc(C(=O)c3ccc(C)c(C)c3)c(=O)c3ccccc32)cc1`, with 31.6 µM (active); and `CN(Cc1ccccc1)S(=O)(=O)c1csc(C(N)=O)c1`, with “inactive”.
The value for `CCCN(CCC)C(=O)CSc1c2c(nc3ccc(Cl)cc13)CCCC2` was 39.8 µM (active); that for `CCOc1cc(CNCCCN2CCOCC2)cc(Br)c1OCC(=O)Nc1cccc(C(F)(F)F)c1` was 20 µM (active).
As to `CC(C)C(C)NC(=O)CSc1nnc(-c2c[nH]c3ccccc23)o1` (stereo not drawn), the Potency result is “inactive”.
The value for `Cc1c(Cl)cccc1NC(=O)CN1CCN(CCNC=C2C(=O)CC(c3ccccc3)CC2=O)CC1` (stereo not drawn) was “inactive”; that for `Cc1cc(C)cc(OCC(=O)NC2CCCc3ccccc32)c1` (stereo not drawn) was “inactive”; that for `Cc1c2c(n3c(nc4ccccc43)c1C#N)N(CCN(C)C)CC2` was “inactive”.
As to `COc1ccc(-n2cc(C(=O)c3ccccc3O)cn2)cc1`, the Potency entry was “inactive”.
Then `c1ccc(CCNc2ccnc3cc4ccccc4cc23)cc1`, with “inactive”; and `COc1ccc(/C=N/NC(=O)c2cccc(C(F)(F)F)c2)cc1`, with “inactive”; and `O=C(CCl)N1c2ccccc2Sc2c1ccc1ccccc21`, with 26.7 µM (active).
The value for `COc1ccccc1-c1ccc(SCc2cccc(F)c2)nn1` was “inactive”.
`O=C(COc1ccc(Cl)cc1)N(Cc1cccs1)C1CCS(=O)(=O)C1` (stereo not drawn): the Potency result was “inactive”.
Turning to `COC(=O)c1sc2nc3c(c(-c4cccs4)c2c1N)CCCC3`, the Potency entry was “inactive”.
Then `Brc1ccc2ncc(Br)cc2c1`, with “inactive”.
The value for `Cc1ccccc1NS(=O)(=O)c1nnc(NC(=O)c2ccccc2C)s1` was “inactive”; that for `O=C(C=Cc1ccccn1)c1ccccc1O` was 39.8 µM (active).
The value for `O=c1[nH]cc(/N=C/c2cc(Cl)cc(Cl)c2O)c(=O)[nH]1` was “inactive”; that for `COc1ccc(-c2nc3ccc(Cl)cn3c2Cc2cccc(F)c2)cc1OC` was 39.8 µM (active).
As to `CCOc1cc(CNc2ccc(O)cc2)cc(Br)c1OCc1ccccc1`, the Potency was 20 µM (active).
Then `COCCCNC(=O)c1cc2c(=O)n3cccc(C)c3nc2n(C(C)C)c1=N`, with “inactive”; and `CC1(C)CC(=O)C2=C(C1)c1c(ccc3ccccc13)NC2c1ccc(OCC(=O)O)cc1` (stereo not drawn), with “inactive”; and `Cc1ccc(/C=N/N2C(=O)c3ccccc3NC2c2ccc(C)cc2)cc1` (stereo not drawn), with “inactive”.
For `CC(Nc1nc(-c2ccc(F)cc2)cs1)c1nc2cc(C(F)(F)F)ccc2n1CCCO` (stereo not drawn), the Potency was 22.4 µM (active).
The value for `Cc1c(CCOC(=O)C2C3CC4CC(C3)CC2C4)sc[n+]1CC(=O)c1ccc(Br)cc1` (stereo not drawn) was 20 µM (active).
The value for `CCCCn1c(N)c(N(CCOC)C(=O)CN2c3ccccc3CC2C)c(=O)[nH]c1=O` (stereo not drawn) was “inactive”.
The value for `CC(=O)N/N=C/c1cc(C(C)C)cc(/C=N/NC(C)=O)c1O` was “inactive”; that for `CCOc1ccc(S(=O)(=O)N(CC)CC(=O)N2CCCC2)cc1C` was “inactive”; that for `COc1cc(CNC(C)c2ccccc2)cc(Br)c1OCc1ccc(F)cc1` (stereo not drawn) was 39.8 µM (active).
On to `O=C(CN1C(=O)c2cccc3cccc1c23)Nc1ccccc1`, for which the Potency result was “inactive”.
Then `CN1C2CCC1/C(=C/c1cccn1C)C(=O)/C2=C\c1cccn1C`, with “inactive”; and `CC(=O)Nc1ccc(NC2=C(Cl)C(=O)c3ccccc3C2=O)cc1`, with 28.2 µM (active); and `CCOC(=O)Cc1csc(N/C=C2/C(=O)N(c3ccccc3C(F)(F)F)C(=O)c3ccccc32)n1`, with “inactive”.
The value for `CCO/C(O)=C1/C(CC)=Nc2ccccc2N=C1NS(=O)(=O)c1cccc(C(C)=O)c1` was “inactive”; that for `CCCCCc1c(-c2ccccc2OC)ncn1CCc1ccccc1OC` was 31.6 µM (active).
`Cc1sc(-c2ccccn2)nc1OC(=O)c1ccc(F)cc1F`: the Potency result was “inactive”.
For `COC(=O)c1c(C)nc(C)c(C(=O)OC)c1-c1ccc(OC)cc1`, the Potency entry is “inactive”.
With `C=C1C(=O)OC2C=C(CO)C3OC3C3OC3(C)CC(OC(=O)/C(=C/C)COC(C)=O)C12` (stereo not drawn), the Potency was 16.8 µM (active).
Turning to `COc1ccccc1Cc1c(-c2ccc(OC)c(OC)c2)nc2c3ccccc3ccn12`, the Potency is 39.8 µM (active).
The value for `COC(=O)C1Cc2ccccc2CN1C(=O)CCl` (stereo not drawn) was 42.3 µM (active); that for `CCOC(=O)Nc1c2ccccc2nc2ccccc12` was “inactive”.
Regarding `CCCc1cc(NC(=O)COC(=O)c2nccnc2N)n(-c2ccccc2)n1`, the Potency result was “inactive”.
Then `O=C(c1nc2n(n1)C(c1ccc(Cl)cc1)C=C(c1ccccc1)N2)N1CCOCC1` (stereo not drawn), with “inactive”.
Then `Cc1c(CCC(=O)O)c(=O)oc2c(C)c3occ(-c4ccc(Cl)cc4)c3cc12`, with “inactive”; and `O=C1CC2C(=O)NCCN2C(NC(=O)c2ccc(Cl)cc2)=N1` (stereo not drawn), with “inactive”.
The value for `C[C@@H]1CN([C@H](C)CO)C(=O)c2cccc(NC(=O)Nc3ccc(C(F)(F)F)cc3)c2O[C@H]1CN(C)S(=O)(=O)c1cccs1` was 28.2 µM (active).
